PMC5700166
Substitutions are numbered along the chain they refer to.

Columns and labels:
Assay in all cases: protein-binding microarray (PBM); PBM: ~300 nM protein, 6 mM HEPES pH 7.8, 80 mM KCl, 0.5 mM EDTA, 0.5 mM EGTA, 6% glycerol, 35 ng/ul poly-dIdC, 1% milk, 1 h, room temperature; Ap Aiptasia and Nv Nematostella (sea anemones) / Co Capsaspora / Aq Amphimedon (sponge) / Dm Drosophila / Hu human; RHD is the Rel homology domain; high values mean tight binding
Conditions in all cases: dsDNA, one strand shown
[1] = target: T1, GST-Ap-NF-kB RHD (Exaiptasia pallida (Aiptasia), UniProt A0A913YAJ5 2-422)
T1 sequence: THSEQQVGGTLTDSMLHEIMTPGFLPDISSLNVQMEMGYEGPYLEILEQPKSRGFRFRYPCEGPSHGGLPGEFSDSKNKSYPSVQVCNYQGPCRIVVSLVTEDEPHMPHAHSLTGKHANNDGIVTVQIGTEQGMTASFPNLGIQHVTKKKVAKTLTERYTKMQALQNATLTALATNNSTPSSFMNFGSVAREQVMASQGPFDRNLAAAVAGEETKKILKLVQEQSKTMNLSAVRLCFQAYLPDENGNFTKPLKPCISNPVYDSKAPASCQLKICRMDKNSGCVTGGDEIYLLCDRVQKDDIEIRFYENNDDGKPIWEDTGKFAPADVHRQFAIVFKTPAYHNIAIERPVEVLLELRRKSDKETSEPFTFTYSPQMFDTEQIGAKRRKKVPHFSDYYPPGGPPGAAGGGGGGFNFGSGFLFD

[2] = target: T2, GST-Nv-NF-kB (Cys allele) (Nematostella vectensis, UniProt E5G601 2-411)
T2 sequence: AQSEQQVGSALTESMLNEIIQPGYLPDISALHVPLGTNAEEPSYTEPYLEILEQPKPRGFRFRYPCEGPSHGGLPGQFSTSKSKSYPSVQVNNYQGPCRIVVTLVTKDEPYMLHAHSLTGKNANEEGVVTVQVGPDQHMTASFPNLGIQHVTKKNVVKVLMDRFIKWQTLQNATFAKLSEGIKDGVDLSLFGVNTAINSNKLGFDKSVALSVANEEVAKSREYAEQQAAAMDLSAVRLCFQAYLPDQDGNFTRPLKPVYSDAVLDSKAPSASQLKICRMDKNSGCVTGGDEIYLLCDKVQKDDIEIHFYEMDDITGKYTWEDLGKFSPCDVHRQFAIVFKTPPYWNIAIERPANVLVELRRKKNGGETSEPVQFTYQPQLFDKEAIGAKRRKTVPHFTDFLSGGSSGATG

[3] = target: T3, GST-Nv-NF-kB (Ser allele) (Nematostella vectensis, UniProt A7UNT2 2-411)
T3 sequence: T2 sequence with Q21R, C66S, S207N, E215Q, V217A, E225K, A268E, D399E

[4] = target: T4, GST-Co-NF-kB (Capsaspora owczarzaki, UniProt F1ARL5 200-546)
T4 sequence: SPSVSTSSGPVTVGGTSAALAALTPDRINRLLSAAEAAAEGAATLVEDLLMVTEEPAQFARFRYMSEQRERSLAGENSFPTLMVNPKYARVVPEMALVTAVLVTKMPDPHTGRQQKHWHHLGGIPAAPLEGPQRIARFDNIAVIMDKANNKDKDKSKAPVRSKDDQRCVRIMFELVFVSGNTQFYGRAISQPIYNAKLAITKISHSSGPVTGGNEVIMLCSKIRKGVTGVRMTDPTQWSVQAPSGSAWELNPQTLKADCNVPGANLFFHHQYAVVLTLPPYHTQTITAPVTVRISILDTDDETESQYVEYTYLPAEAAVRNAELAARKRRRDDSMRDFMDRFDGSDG

[5] = target: T5, GST-Aq-NF-kB (Amphimedon queenslandica, UniProt A9Y5G7 2-389)
T5 sequence: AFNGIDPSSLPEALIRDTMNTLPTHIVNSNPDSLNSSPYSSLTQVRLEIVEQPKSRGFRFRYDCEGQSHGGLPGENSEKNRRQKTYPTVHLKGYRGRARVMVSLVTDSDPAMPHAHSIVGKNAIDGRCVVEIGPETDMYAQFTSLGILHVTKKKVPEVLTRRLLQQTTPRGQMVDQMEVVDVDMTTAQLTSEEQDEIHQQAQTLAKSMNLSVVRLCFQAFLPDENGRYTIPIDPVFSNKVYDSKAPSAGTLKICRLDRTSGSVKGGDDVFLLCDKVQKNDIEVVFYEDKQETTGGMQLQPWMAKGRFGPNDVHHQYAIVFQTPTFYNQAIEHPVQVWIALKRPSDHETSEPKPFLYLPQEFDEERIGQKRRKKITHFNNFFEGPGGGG

[6] = target: GST-Hu-p50 (Homo sapiens, UniProt P19838 7-356)
Chain of GST-Hu-p50 (P19838 7-356): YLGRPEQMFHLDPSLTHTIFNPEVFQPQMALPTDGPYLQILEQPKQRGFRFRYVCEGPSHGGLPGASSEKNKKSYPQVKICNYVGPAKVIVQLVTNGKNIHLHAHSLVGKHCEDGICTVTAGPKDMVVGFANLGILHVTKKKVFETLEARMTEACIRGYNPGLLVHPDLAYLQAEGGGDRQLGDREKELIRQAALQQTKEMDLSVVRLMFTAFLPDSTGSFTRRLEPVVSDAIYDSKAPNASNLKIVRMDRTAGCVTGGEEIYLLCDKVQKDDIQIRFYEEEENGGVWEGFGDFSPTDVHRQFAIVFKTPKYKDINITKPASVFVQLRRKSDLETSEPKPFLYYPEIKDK

[7] = target: T6, GST-Dm-Relish (Drosophila melanogaster, UniProt Q94527 99-473)
T6 sequence: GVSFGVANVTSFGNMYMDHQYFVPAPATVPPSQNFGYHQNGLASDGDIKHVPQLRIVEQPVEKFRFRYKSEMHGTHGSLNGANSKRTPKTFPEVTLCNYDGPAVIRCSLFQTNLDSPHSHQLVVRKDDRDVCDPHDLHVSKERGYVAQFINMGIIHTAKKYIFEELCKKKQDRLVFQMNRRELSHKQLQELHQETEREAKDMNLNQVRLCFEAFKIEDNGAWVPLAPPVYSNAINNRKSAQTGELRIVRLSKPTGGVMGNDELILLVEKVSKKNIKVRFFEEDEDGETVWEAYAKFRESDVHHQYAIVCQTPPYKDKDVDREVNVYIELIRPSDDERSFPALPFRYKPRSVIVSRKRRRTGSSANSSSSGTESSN

Row | Sequence | binding signal [1] [z-score] | binding signal [2] [z-score] | binding signal [3] [z-score] | binding signal [4] [z-score] | binding signal [5] [z-score] | binding signal [6] [z-score] | binding signal [7] [z-score]
1 | CCGATTAACATCAAGCATTTCCCTGATGTTAATCGGGTCTTGATTCGCTTGACGCTGCTG | 2.4 | 4.4 | 4.14 | 2.36 | 3.63 | 2.72 | 
2 | CCGATTAACATCAATCTTTTCCCTGATGTTAATCGGGTCTTGATTCGCTTGACGCTGCTG | 2.35 | 4.39 | 5.52 | 3.98 | 3.34 | 2.99 | 
3 | CCGATTAACATCAAGTACGGGAATGATGTTAATCGGGTCTTGATTCGCTTGACGCTGCTG | 1.11 | 2.04 | 1.41 | 2.85 | 3.24 | 1.22 | 
4 | CCGATTAACATCAGGGAAACAAATGATGTTAATCGGGTCTTGATTCGCTTGACGCTGCTG | 1.7 | 3.05 | 3.17 | 4.61 | 3.12 | 1.97 | 
5 | CCGATTAACATCAGGGAATTGGATGATGTTAATCGGGTCTTGATTCGCTTGACGCTGCTG | 2.15 | 3.52 | 3.84 | 1.88 | 2.8 | 1.84 | 
6 | CCGATTAACATCAAGCAATCCCCTGATGTTAATCGGGTCTTGATTCGCTTGACGCTGCTG | 6.44 | 6.39 | 6.94 | 2.5 | 4.53 | 5.37 | 5.11
7 | CCGATTAACATCAATGTGGGAAATGATGTTAATCGGGTCTTGATTCGCTTGACGCTGCTG | 1.32 | 2.75 | 2.53 | 2.85 | 1.55 | 1.92 | 
8 | CCGATTAACATCAGGGGAAACCCTGATGTTAATCGGGTCTTGATTCGCTTGACGCTGCTG | 10.2 | 11.4 | 10.8 | 7.22 | 9.57 | 7.44 | 10
9 | CCGATTAACATCAAACTGGGAAATGATGTTAATCGGGTCTTGATTCGCTTGACGCTGCTG | 1.13 | 2.35 | 1.79 | 2.64 | 1.06 | 1.62 | 
10 | CCGATTAACATCAGAATTCTCCCTGATGTTAATCGGGTCTTGATTCGCTTGACGCTGCTG | 2.74 | 4.1 | 3.64 | 2.57 | 4.02 | 3.58 | 
11 | CCGATTAACATCACTAGTTTCCCTGATGTTAATCGGGTCTTGATTCGCTTGACGCTGCTG | 3.06 | 3.43 | 4.61 | 4.16 | 3.03 | 2.26 | 1.28
12 | CCGATTAACATCAACTTTTTCCCTGATGTTAATCGGGTCTTGATTCGCTTGACGCTGCTG | 2.88 | 4.79 | 6.57 | 5.52 | 3.16 | 2.68 | 
13 | CCGATTAACATCAGGGGACTTTATGATGTTAATCGGGTCTTGATTCGCTTGACGCTGCTG | 7.86 | 8.29 | 7.92 | 3.64 | 7.13 | 6.72 | 8.18
14 | CCGATTAACATCAGGGAAAGATATGATGTTAATCGGGTCTTGATTCGCTTGACGCTGCTG | 2.67 | 4.29 | 4.52 | 4.56 | 5.22 | 3.62 | 
15 | CCGATTAACATCACCATGGGAAATGATGTTAATCGGGTCTTGATTCGCTTGACGCTGCTG | 1.25 | 2.23 | 1.45 | 2.04 | 1.76 | 1.98 | 
16 | CCGATTAACATCAGGGGAATTACTGATGTTAATCGGGTCTTGATTCGCTTGACGCTGCTG | 8.73 | 10.6 | 10.2 | 7.45 | 8.27 | 7.09 | 10.2
17 | CCGATTAACATCAGGGAGTTTTATGATGTTAATCGGGTCTTGATTCGCTTGACGCTGCTG | 5.33 | 7.35 | 6.78 | 2.72 | 6.93 | 5.8 | 5.65
18 | CCGATTAACATCAGGGAAAGCTATGATGTTAATCGGGTCTTGATTCGCTTGACGCTGCTG | 2.11 | 3.99 | 3.57 | 2.65 | 3.54 | 2.53 | 
19 | CCGATTAACATCATCAGTTTCCCTGATGTTAATCGGGTCTTGATTCGCTTGACGCTGCTG | 2.11 | 3.16 | 4.41 | 2.69 | 2.58 | 1.61 | 
20 | CCGATTAACATCAAATAATCCCCTGATGTTAATCGGGTCTTGATTCGCTTGACGCTGCTG | 8.76 | 10 | 10.6 | 5.91 | 7.75 | 6.78 | 7.99
21 | CCGATTAACATCAAGGGGAATTATGATGTTAATCGGGTCTTGATTCGCTTGACGCTGCTG | 7.82 | 10.5 | 11.4 | 6.37 | 7.24 | 7.43 | 7.09
22 | CCGATTAACATCATGGGGAGGAATGATGTTAATCGGGTCTTGATTCGCTTGACGCTGCTG | 3.58 | 3.68 | 4.26 | 6.46 | 2.28 | 2.59 | 
23 | CCGATTAACATCATAATTCCCCATGATGTTAATCGGGTCTTGATTCGCTTGACGCTGCTG | 6.71 | 8.63 | 8.94 | 6.68 | 5.33 | 6.35 | 4.84
24 | CCGATTAACATCACACATGCCCCTGATGTTAATCGGGTCTTGATTCGCTTGACGCTGCTG | 1.13 | 1.37 | 1.04 | 1.12 | 1.68 | 1.36 | 
